# Active and inactive are the calls of the source. Rule for the calls: active = hit-call score of the fitted dose curve at least 0.9, where 1 is the maximum; inactive = score below 0.9.
# Tests used:
# [1] = APR_HepG2_CellCycleArrest_1hr: Apredica 1-hour HepG2 Assay for Cell Cycle Arrest (AID 2282666); conditions: high-content imaging, actives raise or lower the signal
# How it was run: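 HepG2 cells exposed for 1 h to 0.39–200 uM compound (0.5% DMSO). Fixed, Hoechst-stained nuclei imaged by ArrayScan; DNA content quantified by Cell Cycle analysis; bidirectional fit against DMSO.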
# [2] = APR_HepG2_MicrotubuleCSK_1hr: Apredica 1-hour HepG2 Assay for Microtubule CSK Stabilty (AID 2282669); conditions: HepG2 microtubule cytoskeleton imaging, actives raise or lower the signal
# How it was run: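 HepG2 cells exposed 1 h to 0.39–200 uM compound (0.5% DMSO, duplicates), then formaldehyde-fixed, permeabilized and immunostained for alpha-tubulin with Hoechst nuclei. Imaged by ArrayScan high-content analysis; bidirectional fit versus DMSO.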
# [3] = APR_HepG2_NuclearSize_1hr: Apredica 1-hour HepG2 Assay for Nuclear Size (AID 2282670); conditions: high-content imaging, actives raise or lower the signal
# How it was run: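 HepG2 cells dosed 1 hr with 0.39–200 uM compound (0.5% DMSO), formaldehyde-fixed, Hoechst 33342-stained and imaged at 20x; nuclear diameter from nuclear stain, fitted bidirectionally against DMSO.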
# [4] = APR_HepG2_p53Act_1hr: Apredica 1-hour HepG2 Assay for p53 Activation (AID 2282671); conditions: high-content imaging, actives raise or lower the signal
# How it was run: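 HepG2 cells treated 1 h with compound at 0.39–200 uM (10 concentrations, duplicate) in 0.5% DMSO. Formaldehyde-fixed, permeabilised cells immunostained for p53 with Hoechst 33342; high-content imaging, bidirectional fit versus DMSO.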
# [5] = APR_HepG2_MitoticArrest_1hr: Apredica 1-hour HepG2 Assay for Mitotic Arrest (AID 2282672); conditions: high-content imaging, actives raise or lower the signal
# How it was run: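 HepG2 cells exposed 1 hr to compounds at 0.39–200 uM (0.5% v/v DMSO final), then fixed in 3.7% formaldehyde and immunostained for phospho-histone H3 with Hoechst 33342. Mitotic arrest scored by automated fluorescence imaging, fitted bidirectionally versus DMSO.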
# [6] = APR_HepG2_P-H2AX_1hr: Apredica 1-hour HepG2 Assay for H2AX Phosphorylation (AID 2282673); conditions: high-content imaging, actives raise or lower the signal
# How it was run: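 HepG2 dosed 1 hr at 0.39-200 uM (0.5% DMSO final), duplicate. Fixed in 3.7% formaldehyde, Triton permeabilized, immunostained for phospho-histone H2A.x (1:200) with Hoechst 33342; ArrayScan 20x imaging, bidirectional fit vs DMSO.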
# [7] = APR_HepG2_MitoMass_1hr: Apredica 1-hour HepG2 Assay for Mitochondrial Mass (AID 2282674); conditions: high-content imaging, actives raise or lower the signal
# How it was run: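 HepG2 cells dosed 1 hr with 0.39-200 uM compound (0.5% DMSO), duplicate wells. Mitochondria stained with 250 nM MitoTracker Red CMXRos for 30 min before formaldehyde fixation, imaged at 20x by ArrayScan; bidirectional fit versus DMSO.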
# [8] = APR_HepG2_MitoMembPot_1hr: Apredica 1-hour HepG2 Assay for Mitochondrial Membrane Potential (AID 2282675); conditions: imaging, actives raise or lower the signal
# How it was run: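 HepG2 cells dosed 1 hour with 0.39–200 uM compound in duplicate, 0.5% DMSO final. MitoTracker Red CMXRos (250 nM, 30 min) loaded before formaldehyde fixation; fluorescence quantified by high-content imaging, bidirectional fitting versus DMSO.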
# [9] = APR_HepG2_CellCycleArrest_24hr: Apredica 24-hour HepG2 Assay for Cell Cycle Arrest (AID 2282905); conditions: imaging, actives raise or lower the signal;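 note: cell cycle arrest scored as ratio of 2N to 4N nuclear DNA content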
# How it was run: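 Cell cycle arrest is scored from nuclear DNA content measured by high-content imaging of Hoechst 33342-stained HepG2 cells following 24-hour treatment at ten concentrations up to 200 uM, with DMSO as baseline.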
# [10] = APR_HepG2_StressKinase_1hr: Apredica 1-hour HepG2 Assay for Stress Kinase (AID 2282906); conditions: HepG2 stress kinase (phospho-c-Jun) imaging, actives raise or lower the signal
# How it was run: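 HepG2 cells dosed 0.39-200 uM (0.5% DMSO) for 1 h, then formaldehyde-fixed. Stress kinase read by phospho-c-Jun immunofluorescence using high-content imaging; bidirectional fit vs DMSO.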
# [11] = APR_HepG2_NuclearSize_24hr: Apredica 24-hour HepG2 Assay for Nuclear Size (AID 2282907); conditions: high-content imaging, actives raise or lower the signal
# How it was run: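 Compounds in DMSO (final 0.5%) were added to human HepG2 hepatoma cells at ten concentrations up to 200 uM for 24 hr. Fixed nuclei were stained with Hoechst 33342, and nuclear diameter was quantified from automated images.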
# [12] = APR_HepG2_CellLoss_24hr: Apredica 24-hour HepG2 Assay for Cell Loss (AID 2282908); conditions: high-content imaging;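 for AC50: fit in both directions so a hit may be cell loss or gain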
# How it was run: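 Cell number is quantified by fluorescence imaging of Hoechst 33342-stained nuclei following dosing at 0.39–200 uM in 0.5% DMSO. Curves are fitted in both directions from the DMSO baseline.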
# [13] = APR_HepG2_MitoticArrest_24hr: Apredica 24-hour HepG2 Assay for Mitotic Arrest (AID 2282910); conditions: high-content imaging, actives raise or lower the signal
# How it was run: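 Compounds are dosed onto HepG2 cells across ten concentrations up to 200 uM for 24 hr. Cells are then fixed in 3.7% formaldehyde, permeabilised, and labelled for phospho-histone H3 and nuclei; images are scored by cell cycle analysis and fitted bidirectionally relative to DMSO.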
# [14] = APR_HepG2_MitoMembPot_24hr: Apredica 24-hour HepG2 Assay for Mitochondrial Membrane Potential (AID 2282911); conditions: imaging, actives raise or lower the signal
# How it was run: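 HepG2, 24 hr dosing, 10 concentrations 0.39–200 uM, 0.5% DMSO final. Live-cell MitoTracker Red CMXRos 250 nM 30 min, then 3.7% formaldehyde fix. HCS fluorescence imaging, 20x; bidirectional fit vs DMSO baseline.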
# [15] = APR_HepG2_MitoMass_24hr: Apredica 24-hour HepG2 Assay for Mitochondrial Mass (AID 2282912); conditions: high-content imaging, actives raise or lower the signal
# How it was run: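 The liver line HepG2 was dosed in duplicate across a 0.39–200 uM series, with final DMSO held at 0.5% v/v, and harvested at 24 hr. High-content imaging measured mitochondrial dye staining.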
# [16] = APR_HepG2_p53Act_24hr: Apredica 24-hour HepG2 Assay for p53 Activation (AID 2282913); conditions: high-content imaging, actives raise or lower the signal;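 note: p53 protein immunofluorescence averaged per cell in HepG2 with Hoechst nuclei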
# How it was run: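 Read-out: Cy5 immunofluorescence for p53 in fixed, permeabilized HepG2, imaged by HCS with Hoechst-defined nuclei. Dosing was 24 hr at 0.39–200 uM in 0.5% DMSO. Curves were fitted bidirectionally relative to DMSO.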
# [17] = APR_HepG2_CellCycleArrest_72hr: Apredica 72-hour HepG2 Assay for Cell Cycle Arrest (AID 2282914); conditions: high-content imaging, actives raise or lower the signal
# How it was run: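 HepG2, 72 hr exposure, 10-point 0.39–200 uM, duplicate, 0.5% DMSO final. Fix 3.7% formaldehyde 30 min RT, Triton X-100 0.5%, Hoechst 33342 2 ug/mL. ArrayScan 20x, six fields/well; DNA content per nucleus; bidirectional fit vs DMSO.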
# [18] = APR_HepG2_CellLoss_72hr: Apredica 72-hour HepG2 Assay for Cell Loss (AID 2282915); conditions: high-content imaging
# How it was run: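 Cell number comes from Hoechst 33342-labelled nuclei, imaged at 20x after 3.7% formaldehyde fixation. Dosing was 0.39–200 uM, ten concentrations in duplicate, 0.5% DMSO final, for 72 h. Bidirectional fit relative to DMSO baseline.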
# [19] = APR_HepG2_CellLoss_1hr: Apredica 1-hour HepG2 Assay for Cell Loss (AID 2282668); conditions: high-content imaging;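 note: curves fitted both ways against DMSO so gain or loss of cells counts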
# How it was run: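 HepG2 cells were treated for 1 h with compound at 0.39–200 uM, in duplicate, in 0.5% DMSO. After formaldehyde fixation, Hoechst 33342-stained nuclei were imaged on an ArrayScan to count cells. Data were fitted bidirectionally versus DMSO.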
# [20] = APR_HepG2_MicrotubuleCSK_24hr: Apredica 24-hour HepG2 Assay for Microtubule CSK Stabilty (AID 2282909); conditions: HepG2 microtubule cytoskeleton imaging, actives raise or lower the signal
# How it was run: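 Steps: dose HepG2 for 24 h (0.39–200 uM, 0.5% DMSO); fix 30 min in 3.7% formaldehyde at room temperature; permeabilize; stain alpha-tubulin 60 min; image microtubule cytoskeleton at 20x. Signal change fitted in both directions relative to DMSO.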
structure (smiles),measurement,setting,value
C[Si](Cn1cncn1)(c1ccc(F)cc1)c1ccc(F)cc1,outcome,[1],inactive
same,outcome,[2],inactive
same,outcome,[3],inactive
same,outcome,[4],inactive
same,outcome,[5],inactive
same,outcome,[6],inactive
same,outcome,[7],inactive
same,outcome,[8],inactive
same,outcome,[9],inactive
same,outcome,[10],inactive
same,outcome,[11],inactive
same,outcome,[12],inactive
same,outcome,[13],inactive
same,outcome,[14],inactive
same,outcome,[15],inactive
same,outcome,[16],inactive
same,outcome,[17],inactive
same,AC50,[18],57.8 µM (active)
CC(COc1ccc(Oc2ccccc2)cc1)Oc1ccccn1 (stereo not given),outcome,[1],inactive
same,outcome,[19],inactive
same,outcome,[2],inactive
same,outcome,[3],inactive
same,outcome,[4],inactive
same,outcome,[5],inactive
same,outcome,[6],inactive
same,outcome,[7],inactive
same,AC50,[8],66.9 µM (active)
same,AC50,[9],77 µM (active)
same,outcome,[10],inactive
same,outcome,[11],inactive
same,outcome,[12],inactive
same,outcome,[13],inactive
same,AC50,[14],65.7 µM (active)
same,outcome,[15],inactive
same,outcome,[16],inactive
same,AC50,[17],87 µM (active)
same,AC50,[18],49.2 µM (active)
C=C(C)[C@H]1Cc2c(ccc3c2O[C@@H]2COc4cc(OC)c(OC)cc4[C@@H]2C3=O)O1,outcome,[1],inactive
same,outcome,[19],inactive
same,AC50,[2],4.74 µM (active)
same,outcome,[3],inactive
same,outcome,[5],inactive
same,outcome,[6],inactive
same,outcome,[7],inactive
same,outcome,[8],inactive
same,AC50,[9],0.0391 µM (active)
same,outcome,[11],inactive
same,AC50,[12],15.7 µM (active)
same,outcome,[13],inactive
same,AC50,[14],0.295 µM (active)
same,outcome,[15],inactive
same,AC50,[17],0.283 µM (active)
same,AC50,[18],12.8 µM (active)
CCC(=O)Nc1ccc(Cl)c(Cl)c1,outcome,[1],inactive
same,outcome,[2],inactive
same,outcome,[3],inactive
same,outcome,[4],inactive
same,outcome,[5],inactive
same,outcome,[6],inactive
same,outcome,[7],inactive
same,outcome,[8],inactive
same,AC50,[9],79.3 µM (active)
same,outcome,[10],inactive
same,outcome,[11],inactive
same,outcome,[12],inactive
same,outcome,[13],inactive
same,outcome,[14],inactive
same,outcome,[15],inactive
same,outcome,[16],inactive
same,outcome,[17],inactive
same,outcome,[18],inactive
CCOC(=O)COc1cc(-c2nn(C)c(OC(F)F)c2Cl)c(F)cc1Cl,outcome,[1],inactive
same,outcome,[2],inactive
same,outcome,[3],inactive
same,outcome,[4],inactive
same,outcome,[5],inactive
same,outcome,[6],inactive
same,outcome,[7],inactive
same,outcome,[8],inactive
same,outcome,[9],inactive
same,outcome,[10],inactive
same,outcome,[11],inactive
same,outcome,[12],inactive
same,outcome,[20],inactive
same,outcome,[13],inactive
same,outcome,[14],inactive
same,outcome,[16],inactive
same,outcome,[17],inactive
same,outcome,[18],inactive
CCCCN(CC)c1c([N+](=O)[O-])cc(C(F)(F)F)cc1[N+](=O)[O-],outcome,[1],inactive
same,outcome,[19],inactive
same,outcome,[2],inactive
same,outcome,[3],inactive
same,outcome,[4],inactive
same,outcome,[5],inactive
same,outcome,[6],inactive
same,outcome,[7],inactive
same,outcome,[8],inactive
same,outcome,[10],inactive
same,outcome,[11],inactive
same,outcome,[12],inactive
same,outcome,[20],inactive
same,outcome,[13],inactive
same,AC50,[14],71.9 µM (active)
same,outcome,[16],inactive
same,AC50,[17],108 µM (active)
same,AC50,[18],84.6 µM (active)
Cc1nn(-c2cc(NS(C)(=O)=O)c(Cl)cc2Cl)c(=O)n1C(F)F,outcome,[1],inactive
same,outcome,[19],inactive
same,outcome,[2],inactive
same,outcome,[3],inactive
same,outcome,[4],inactive
same,outcome,[5],inactive
same,outcome,[6],inactive
same,outcome,[7],inactive
same,outcome,[8],inactive
same,outcome,[11],inactive
same,outcome,[12],inactive
same,outcome,[20],inactive
same,outcome,[13],inactive
same,outcome,[14],inactive
same,outcome,[15],inactive
same,outcome,[16],inactive
same,outcome,[17],inactive
same,outcome,[18],inactive
